Laboratory results: PubChem BioAssay AID1159580 (chemical genetic matrix, 2015)
Several values for one entry are separate records, joined by “and”; a condition that tells them apart may be missing. Equal values may be shown once. The whole screen tested about 5,500 compounds, of which about 2,000 (36%) were called active. Not shown: some 18% with an inconclusive outcome. No stated cut-off is given here; in the data, active means normalized growth mostly below about 0.91 (no sharp cut-off); inconclusive means no clear call, values can overlap the other calls; inactive means mostly above about 0.92. The list shows a part of the results.

Test: chemical genetic growth profiling, strain panel (AID 1159580);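 further: tested at 20 µM; growth read once vehicle control cultures reached saturation at 30 °C; 1 = growth at the plate median or of vehicle wells; lower values mean less growth of the strain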
Conditions: S. cerevisiae deletion strains, growth OD

Measured: normalized growth

Cn1c(=O)[nH]c2ncn(C)c2c1=O
inactive: locus YJR043C, strain POL32, hits give low values 1.02 | locus YJR075W, strain HOC1, hits give low values 1.01 and 1 | locus YKL009W, strain mrt4, hits give low values 1.03 | locus YKL068W, hits give low values 0.988 | locus YKL085W, strain MDH1 (second series), hits give low values 0.993 | locus YKL085W, strain MDH1, hits give low values 0.993 | locus YKL160W, strain elf1, hits give low values 1.02 | locus YKL190W, strain CNB1, hits give low values 1.01 | locus YKR001C, strain vps1, hits give low values 0.997 | locus YKR026C, strain gcn3, hits give low values 0.964 | locus YKR091W, strain srl3, hits give low values 0.98 | locus YLL001W, strain dnm1, hits give low values 0.988 | locus YLL026W, hits give low values 0.989 | locus YLL041C, strain sdh2, hits give low values 0.978 | locus YLR027C, strain aat2, hits give low values 1 | locus YLR039C, strain RIC1, hits give low values 1.02 | locus YLR058C, strain SHM2, hits give low values 1.01 | locus YLR102C, strain apc9, hits give low values 0.995 | locus YLR221C, strain rsa3, hits give low values 0.943 | locus YLR258W, strain gsy2, hits give low values 0.993 | locus YLR262C, strain YPT6 (second series), hits give low values 0.983 | locus YLR262C, strain YPT6, hits give low values 1.03 | locus YLR268W, strain sec22, hits give low values 0.988 | locus YLR320W, strain mms22, hits give low values 0.97 | locus YLR330W, strain CHS5, hits give low values 1.01 | locus YLR342W, strain FKS1 (second series), hits give low values 1.03 | locus YLR342W, strain FKS1, hits give low values 0.975 | locus YLR357W, strain rsc2, hits give low values 0.97 | locus YLR370C, strain arc18, hits give low values 0.966 | locus YLR371W, strain rom2, hits give low values 0.986 | locus YLR384C, strain iki3, hits give low values 0.97 | locus YLR418C, strain cdc73, hits give low values 1 | locus YML016C, strain PPZ1, hits give low values 1.01 | locus YML032C, strain rad52, hits give low values 0.995 | locus YML120C, strain ndi1, hits give low values 0.995 | locus YML124C, strain tub3, hits give low values 0.993 | locus YMR058W, strain fet3, hits give low values 0.981 | locus YMR078C, strain ctf18, hits give low values 0.984 | locus YMR125W, strain sto1, hits give low values 0.987 | locus YMR129W, hits give low values 0.984 | locus YMR205C, strain PFK2, hits give low values 0.995 | locus YMR223W, strain ubp8, hits give low values 1.01 | locus YMR231W, strain pep5, hits give low values 0.961 | locus YMR263W, strain SAP30, hits give low values 1.01 and 0.996 | locus YMR307W, strain GAS1, hits give low values 1.06 and 0.981 | locus YNL067W, strain RPL9B, hits give low values 1.01
